This passage reports AC50 results from PubChem BioAssay AID2284089 (EPA ToxCast).

By AC50 is commonly meant the midpoint of the concentration-response curve, whichever way the signal moves.

Active and inactive are the calls of the source. The calls were made as follows: active = hit-call score of the fitted dose curve at least 0.9, where 1 is the maximum; inactive = score below 0.9.

The target in this assay is Cytochrome P450 2C19 (Homo sapiens) (UniProt P33261). Description: ERF_FR_ADME_hCYP2C19_CEC: Eurofins (ERF) CYP450-related Enzyme Activity (ADME) Assay for CYP2C19 Inhibition Assay, CEC Subtrate. The procedure: ERF_FR_ADME_hCYP2C19_CEC is a biochemical, single-readout assay that uses extracted gene-proteins in a cell-free assay. Measurements were taken 0.83 hour after chemical dosing in a 96-well plate. See CYP2C19 inhibition (recombinant, CEC substrate).ERF_FR_ADME_hCYP2C19_CEC is an assay component calculated from the ERF_FR_ADME_hCYP2C19_CEC assay. It is designed to measure enzyme activity using a type of enzyme reporter as detected by fluorescence intensity of HFC with fluorimetry technology.Data from the assay component ERF_FR_ADME_hCYP2C19_CEC was analyzed at the assay endpoint, ERF_FR_ADME_hCYP2C19_CEC, in the positive analysis fitting direction relative to acetonitrile as the negative control and baseline of activity. Using a type of enzyme reporter, loss-of-signal activity can be used to understand changes in enzymatic activity as they relate to gene CYP2C19. To generalize the intended target to other relatable targets, this assay endpoint is annotated to the cyp intended target family, where the subfamily is steroidogenesis-related.
Sequence of Cytochrome P450 2C19 (Homo sapiens) (P33261 whole entry, looked up): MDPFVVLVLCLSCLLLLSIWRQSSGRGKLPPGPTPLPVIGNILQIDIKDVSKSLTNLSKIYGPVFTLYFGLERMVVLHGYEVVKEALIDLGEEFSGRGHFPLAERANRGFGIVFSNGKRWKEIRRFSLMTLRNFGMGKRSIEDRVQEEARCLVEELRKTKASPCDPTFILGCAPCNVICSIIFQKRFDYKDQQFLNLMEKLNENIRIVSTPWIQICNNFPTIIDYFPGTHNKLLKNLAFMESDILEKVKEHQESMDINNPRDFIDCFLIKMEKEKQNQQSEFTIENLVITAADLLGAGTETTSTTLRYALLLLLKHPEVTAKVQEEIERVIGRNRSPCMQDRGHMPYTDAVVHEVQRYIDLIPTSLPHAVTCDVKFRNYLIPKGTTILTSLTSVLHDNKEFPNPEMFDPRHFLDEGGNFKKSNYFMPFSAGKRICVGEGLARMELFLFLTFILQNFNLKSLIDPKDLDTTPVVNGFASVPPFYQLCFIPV
Assay is performed with 1 compound concentration(s) and each concentration tested using 2 replicate
Take `O=C(/C=C/c1ccc(O)cc1)CC(=O)/C=C/c1ccc(O)cc1`: the AC50 is 1470 nM (active).
